Source: PubChem (National Center for Advancing Translational Sciences (NCATS))
RE007 growth inh – less growth of the S. pombe RE007 Vpr strain; hit rate 0.21% among 360,000; AID 651644; Potency, µM (doses to about 92.2 µM), actives largely listed as inhibitors; S. pombe RE007 Vpr strain, BacTiter-Glo ATP luminescence, 24 h; active = well fitted falling curve with a large enough effect; inconclusive = small, poorly fitted or top-dose-only effect; inactive = no such curve, though single readings can be large or run the other way; note: nearly all actives have a fitted effect of over 50% in size
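Fission yeast RE007 carrying one integrated HIV-1 vpr copy, seeded at OD 0.01 in PMG+AL medium with 23 nL pinned compound. Grown 24 h at 30 degrees; viability read by BacTiter-Glo luminescence after 5 min.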
Sm TGR inh – blocks Schistosoma mansoni thioredoxin glutathione reductase | Q962Y6 | purified TGR, DTNB reduction, TNB absorbance 405 nm | AID 485364 | Potency, µM (top dose mostly 114 µM), most hits filed as inhibitors | hit rate 3% among 360,000; note: nearly all actives have a fitted effect of over 60% in size
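First, TGR (20 nM dispensed) and NADPH were mixed with compound. Second, a 15 min room-temperature incubation followed. Third, further NADPH and then DTNB were added to start the reaction. Finally, TNB absorbance was monitored kinetically.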
Tb PYK inh – inhibitors of Trypanosoma brucei pyruvate kinase; Q57TT1; TbPYK enzyme, Kinase-Glo Plus ATP luminescence, 45 min; Potency, µM (titrated, usually from 76.8 µM), hits mostly inhibitors; hit rate 0.12% among 410,000; note: nearly all actives have a fitted effect of over 50% in size
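Quantitative HTS: titrated library compounds versus trypanosomal pyruvate kinase in TEA buffer (pH 7.2) containing KCl, MgCl2, BSA and Tween-20. Reactions were initiated with ADP, 130 uM final. Kinase-Glo Plus luminescence was read after 45 min at RT.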
NS1 function inh – inhibitors of influenza NS1 protein function; AID 2326; Potency, µM (top dose mostly 46.1 µM); hit rate 0.4% among 270,000; calls by dose curve; note: actives are rising curves; nearly all actives have a fitted effect of over 50% in size
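Growth recovery, yeast-based: influenza A NS1 expressed in S. cerevisiae causes slow growth, and suppressors are detected by OD600. The parent strain without NS1 is used as positive control.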
FBPA Giardia inh – inhibitors of Giardia lamblia fructose-1,6-bisphosphate aldolase | A8B2U2 | purified Giardia FBPA | Potency, µM (highest dose often 59.6 µM), hits mostly inhibitors | hit rate 0.71% among 290,000 | AID 2451; note: nearly all actives have a fitted effect of over 55% in size
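40 nM FBPA preincubated 10 min at RT with compound (up to 57.5 uM final), then substrate plus GAPDH/TPI/NAD/arsenate coupling and diaphorase/resazurin added. Fluorescence read after 20 min at RT, 525/598 nm.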
LmPK inh – blocks Leishmania mexicana pyruvate kinase activity. AID 1721. Q27686. hit rate 0.37% among 290,000. purified LmPK, Kinase-Glo ATP luminescence, 1 h. Potency, µM (highest dose often 57.5 µM), actives largely listed as inhibitors
Target sequence (Q27686 whole entry, looked up): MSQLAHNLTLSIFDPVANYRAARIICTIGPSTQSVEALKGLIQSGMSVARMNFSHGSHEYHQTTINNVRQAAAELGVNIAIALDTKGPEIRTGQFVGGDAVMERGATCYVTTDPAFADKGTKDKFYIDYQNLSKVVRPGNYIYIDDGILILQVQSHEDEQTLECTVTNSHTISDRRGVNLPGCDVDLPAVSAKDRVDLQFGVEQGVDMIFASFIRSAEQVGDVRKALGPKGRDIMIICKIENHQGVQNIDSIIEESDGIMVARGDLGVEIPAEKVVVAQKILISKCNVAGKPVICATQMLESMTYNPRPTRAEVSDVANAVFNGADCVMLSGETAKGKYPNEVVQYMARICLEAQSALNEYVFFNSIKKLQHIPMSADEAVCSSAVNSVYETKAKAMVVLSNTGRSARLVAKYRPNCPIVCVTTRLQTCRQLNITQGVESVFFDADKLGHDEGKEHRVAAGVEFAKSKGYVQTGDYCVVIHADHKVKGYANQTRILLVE
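0.1 nM LmPK, 0.5 mM PEP, 0.1 mM ADP; 50 mM imidazole pH 7.2, 7 mM MgCl2, 50 mM KCl; 1 h RT. Kinase-Glo luminescence readout, normalized to no-enzyme (full inhibition) and uninhibited wells.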
Hits are given with their value; [ ] = remark or other dose. Most compounds without a hit are left out; they make up all but 3.5% or so of the library. Unless noted, calls come from the whole dose curve; as a rule, active = well fitted curve in the direction sought with a large enough effect; inconclusive = small, poorly fitted or top-dose-only effect, or another doubt; inactive = no such curve, though single readings can be large; an effect the other way counts as inactive or inconclusive.

Screening CCOc1ccc(C(=O)c2cccs2)cc1 returned RE007 growth inh inconclusive, Sm TGR inh inactive, Tb PYK inh inactive, NS1 function inh inactive, FBPA Giardia inh inactive and LmPK inh inactive.
O=C(CN1CCN(CC(=O)c2ccc(F)cc2)CC1)Nc1ccccc1Cl was read as RE007 growth inh inactive, Sm TGR inh 14µM, Tb PYK inh inactive, NS1 function inh inactive, FBPA Giardia inh inactive and LmPK inh inactive.
Cc1cc([N+](=O)[O-])c2ccccc2[n+]1[O-] was read as RE007 growth inh 14µM, Sm TGR inh 13µM, Tb PYK inh inactive, NS1 function inh inactive, FBPA Giardia inh inconclusive and LmPK inh inactive.
CC1CC=CC2C1C(=O)N(Cc1ccccc1)C2c1ccc(F)c(/C=C/c2ccccc2)c1 (stereo not given) was read as FBPA Giardia inh inactive.
Cc1nc2n(n1)C(c1ccccc1)C1=C(CC(c3ccco3)CC1=O)N2 (stereo not given) was read as RE007 growth inh inactive, Sm TGR inh 56µM, Tb PYK inh inactive, NS1 function inh inactive, FBPA Giardia inh inactive and LmPK inh inactive.
COC(=O)NC(CC(C)=O)c1ccco1 (stereo not given) was read as FBPA Giardia inh inactive[12.9 µM].
Screening O=C(C[n+]1ccccc1)N/N=C/c1ccccc1[N+](=O)[O-] returned RE007 growth inh inactive, Sm TGR inh inactive, Tb PYK inh inactive, NS1 function inh inactive, FBPA Giardia inh inactive and LmPK inh inactive.
COCCCn1c(-c2ccc(OC)cc2)nc2c1c(=O)[nH]c(=O)n2Cc1ccccc1 was read as RE007 growth inh inactive, Sm TGR inh inactive, Tb PYK inh inactive, NS1 function inh inactive, FBPA Giardia inh inactive and LmPK inh inactive.
CCCCSc1nnc2n(-c3cccc(C)c3)c(=O)c3c4c(sc3n12)CCCC4 was read as Sm TGR inh inactive and Tb PYK inh inactive.
Screening Cc1oc(-c2cccs2)nc1CS(=O)CC(=O)NCc1ccc2c(c1)OCO2 (stereo not given) returned RE007 growth inh inactive, Sm TGR inh 40µM, Tb PYK inh inactive, NS1 function inh inactive, FBPA Giardia inh inactive and LmPK inh inactive.
Screening CCc1c(C)c(C#N)c2nc3ccccc3n2c1-n1nc(C)cc1C returned RE007 growth inh inactive, Sm TGR inh inactive, Tb PYK inh inactive, NS1 function inh inactive, FBPA Giardia inh inactive and LmPK inh inactive.
For CC1(C)Cc2c(C#N)c(N)n(-c3ccccc3)c(=S)c2CO1 the results were RE007 growth inh inactive, Sm TGR inh inactive, Tb PYK inh inactive, NS1 function inh inactive, FBPA Giardia inh inactive and LmPK inh inactive.
`CN(C)c1ccc2nc3ccc(=O)cc-3sc2c1` gave RE007 growth inh 45µM and Tb PYK inh inconclusive.
`COc1ccc(C(C)=O)cc1COC(=O)c1cccnc1Cl` gave RE007 growth inh inactive, Sm TGR inh 13µM, Tb PYK inh inactive, NS1 function inh inactive, FBPA Giardia inh inactive and LmPK inh inactive.
`CCOC(=O)C1=C(C)OC(N)=C(C#N)C1c1ccoc1` (stereo not given) gave RE007 growth inh inactive, Sm TGR inh 32µM, Tb PYK inh inactive, NS1 function inh inactive, FBPA Giardia inh inactive and LmPK inh inactive.
Screening CCOC(=O)c1c(NC(C)=O)sc2c(O)cccc12 returned RE007 growth inh inactive[3.69 µM], Sm TGR inh inactive[11.4 µM], NS1 function inh inactive, FBPA Giardia inh inactive and LmPK inh inactive.
Screening CCCc1nc(Cl)c(C#N)c2c1CCCC2 returned RE007 growth inh inactive, Sm TGR inh 25µM, Tb PYK inh inactive, NS1 function inh inactive, FBPA Giardia inh inactive and LmPK inh inactive.
Cc1ccc(/C=C/C(=O)NCc2ccc(S(N)(=O)=O)cc2)o1 was read as RE007 growth inh inactive, Tb PYK inh 10µM, NS1 function inh inactive, FBPA Giardia inh inactive and LmPK inh inactive.
Screening CCC(=O)N1CCc2cc(Br)cc(S(=O)(=O)CCC(=O)Nc3ccc(Cl)cc3)c21 returned Sm TGR inh inactive and Tb PYK inh inactive.
`CCOC(=O)c1c(-c2ccc(C)o2)csc1NC(=O)COC(=O)c1ccc(NC(N)=O)cc1` gave RE007 growth inh inactive, Sm TGR inh 10µM, Tb PYK inh inactive, NS1 function inh inactive, FBPA Giardia inh inactive and LmPK inh inactive.
COc1ccc2c(c1)NC(c1ccc(Cl)cc1)=NC(c1cccs1)=N2 was read as Sm TGR inh inactive and Tb PYK inh inactive.
`Cn1c(SCC(=O)c2ccc(-c3ccccc3)cc2)nnc1-c1ccco1` gave RE007 growth inh inactive, Sm TGR inh 6.3µM, Tb PYK inh inactive, NS1 function inh inactive, FBPA Giardia inh inactive and LmPK inh inactive.
For COc1ccc(N2C(=O)CC(=O)NC2=O)cc1 the results were RE007 growth inh inactive, Sm TGR inh inconclusive, Tb PYK inh inactive, NS1 function inh inactive, FBPA Giardia inh inactive and LmPK inh inactive.
